Shown are actives, neighbours in structure and some others; about 2.8% of the full set was active somewhere.
GALC G270D act: enhancers of human galactocerebrosidase G270D mutant activity in cells; P54803; 145M-Twi-hGALC-G270D cells (Twitcher mouse brain line with human GALC G270D), HMU-beta-Gal fluorescence, 48 h; Potency, µM (top dose mostly 57.5 µM), hits mostly activators; 45,000 compounds, 0.1% hits; also: potency is read from the fitted curve at half-maximal effect; 0% is about no effect; nearly all actives have a fitted effect of over 65% in size
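Fluorogenic HMU-b-Gal hydrolysis (0.1 mM final, pH 5.2 citrate-phosphate with 1 mg/mL sodium taurocholate; carbonate stop buffer) measures mutant GALC activity after compound treatment of live 145M-Twi Twitcher brain cells stably carrying human GALC-G270D, with wild-type GALC line alongside; activation sought.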
FH mod: Identification of activators of human fumarate hydratase by quantitative high-throughput screening; Potency, µM (titrated, usually from 79.9 µM), for inactives: at the top dose activity change, negative = inhibition, usual class: inhibitors; 54,000 compounds, 0.22% hits; Fumarate hydratase, mitochondrial (Homo sapiens), P07954; FH coupled MDH/diaphorase resazurin fluorescence, 15 min; AID 1347055, 2019; also: potency is read from the fitted curve at half-maximal effect; % is scaled to controls: 0 for no effect and ±100 for the full control effect; the screen sought activators but most active calls are inhibition curves; nearly all actives have a fitted effect of over 45% in size
Target sequence (P07954 whole entry, looked up): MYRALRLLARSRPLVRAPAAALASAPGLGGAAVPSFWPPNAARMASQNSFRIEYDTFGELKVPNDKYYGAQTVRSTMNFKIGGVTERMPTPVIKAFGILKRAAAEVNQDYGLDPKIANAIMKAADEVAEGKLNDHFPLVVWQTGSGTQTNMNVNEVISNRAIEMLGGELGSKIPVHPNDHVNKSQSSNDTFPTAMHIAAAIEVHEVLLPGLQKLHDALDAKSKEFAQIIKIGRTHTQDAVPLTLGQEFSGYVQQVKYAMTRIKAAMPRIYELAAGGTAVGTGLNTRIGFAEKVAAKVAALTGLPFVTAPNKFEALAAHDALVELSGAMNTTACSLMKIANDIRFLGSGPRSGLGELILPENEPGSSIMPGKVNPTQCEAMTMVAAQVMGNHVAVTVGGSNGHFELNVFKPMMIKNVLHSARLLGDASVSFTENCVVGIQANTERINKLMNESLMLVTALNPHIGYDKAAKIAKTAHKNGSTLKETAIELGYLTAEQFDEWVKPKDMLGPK
GALK inh: inhibitors of human galactokinase (GALK) | recombinant GALK, Kinase-Glo ATP luminescence, 1 h | P51570 | 44,000 tested, under 10 active | Potency, µM (titrated, usually from 57.5 µM), without a hit: at the highest dose activity, negative = inhibition, actives largely listed as inhibitors;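 also: plate controls were full GALK reaction for no effect and reaction lacking GALK for full effect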
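Reactions with and without enzyme served as controls. GALK at 5 nM phosphorylates 100 uM galactose using 35 uM ATP (HEPES pH 8.0, Mg2+) for 1 h at RT, with luminescence read 10 min after adding Kinase-Glo Plus.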
GPR32 ag: GPR32 (DRV1) agonism, beta-arrestin recruitment | CHO-K1 GPR32 beta-arrestin PathHunter luminescence, 90 min; zero percent set by DMSO-only wells | activation, % at 76.9 µM | 48,000 compounds, 2.5% hits | AID 1346428;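 active = activation of at least 60% and not above a set upper limit, about 1 call in 100 departs from these limits; inconclusive = activation of 40% to 60%, or above that upper limit; inactive = activation under 40%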; also: 0% is about no effect
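Step 1: seed CHO-K1 GPR32 beta-arrestin cells, 2,500/well, overnight at 37 °C. Step 2: add compounds, 90 min at 37 °C. Step 3: detection reagent, 1 h ambient, then luminescence.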
TSG101-PTAP inh: TSG101-PTAP interaction inhibition, HIV-1 budding; 44,000 tested, under 10 active; Potency, µM (highest dose often 115 µM), usual class: inhibitors; AID 1347069; Q99816; Fluorescence polarization, FITC-PTAP peptide/Tsg101, 20 min; also: potency is read from the fitted curve at half-maximal effect; 0% is about no effect
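Read-out is FITC fluorescence polarization. Compounds were added to Tsg101 binding domain (10 uM final), then FITC-PTAP peptide (50 nM final), 20 min at r.t. Total S+P intensity flags fluorescent compounds.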
B2AR arrestin ag: beta-arrestin recruitment by human beta2-adrenergic receptor ligands | HTLA Tango cells, beta-arrestin recruitment, luciferase luminescence, 18 h | Potency, µM (highest dose often 46.1 µM), actives largely listed as activators | 44,000 tested, under 10 active;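 also: potency is read from the fitted curve at half-maximal effect; 0% = DMSO and full agonism = EC100 isoproterenol or metaproterenol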
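Tango cells (recombinant beta2-AR, beta-arrestin, tTA-driven luciferase), 1500/well in DMEM 1% FBS, treated 18 h at 37 °C with compounds up to 46 µM; luciferin mix added, luminescence read after 15 min; %activity curves fitted and curve-classed.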
The depositor's hits bear a star; ! = repeats disagree; [ ] = another dose, or the depositor's remark. Unless noted, calls follow the shape of the dose curve; as a rule, active = well fitted curve in the direction sought with a large enough effect; inconclusive = small, poorly fitted or top-dose-only effect, or another doubt; inactive = no such curve, though single readings can be large; an effect the other way counts as inactive or inconclusive.

`CCn1c(=O)cc(OCC(=O)Nc2cc(OC)c(OC)c(OC)c2)c2ccccc21` gave GALC G270D act inactive, FH mod -8.8%, GALK inh 7.9%, GPR32 ag 89.5*, TSG101-PTAP inh inactive and B2AR arrestin ag inactive.
O=C1c2ccccc2CCc2ccccc21 was read as GALC G270D act inactive, FH mod -1.6%[53.3 µM] and GPR32 ag 10.7.
Cc1cc(Br)ccc1NC(=O)c1ccc(NS(=O)(=O)c2c(C)noc2C)cc1 was read as GALC G270D act inactive, FH mod -7.4%, GALK inh -0.4%, GPR32 ag 63.8*, TSG101-PTAP inh inactive and B2AR arrestin ag inactive.
`Cc1ccc(Nc2c3c(nc4ccccc24)CCC3)cc1F` gave GALC G270D act inactive, FH mod -15.3%, GALK inh 4.0%, GPR32 ag -24.4, TSG101-PTAP inh inactive and B2AR arrestin ag inactive.
`OCCN1CCN(CC/C=C2/c3ccccc3Sc3ccc(C(F)(F)F)cc32)CC1` gave GALC G270D act inactive, FH mod inconclusive and GPR32 ag 61.7*!.
Screening O=C(O)c1ccc(-c2c[nH]c3ncc(-c4ccccc4)cc23)cc1C1CCCC1 returned FH mod 31.6µM*!.
For O=C(Nc1ccc(F)cc1F)c1cc2c(=O)n3ccccc3nc2s1 the results were GALC G270D act 22.4µM*, FH mod -5.5%, GALK inh 0.5%, GPR32 ag 15.1, TSG101-PTAP inh inactive and B2AR arrestin ag inactive.
COc1ccc(Oc2cc(C)c(-c3csc(NC(=O)c4ccncc4)n3)c(C)c2)cc1 was read as FH mod -16.5%.
Screening C[C@]1(CO)CCC[C@]2(C)C3=C(CCC12)COC3 (some centres undefined) returned FH mod 5.4%.
Screening O=C(Nc1cccc(C(F)(F)F)c1)C1CCN(c2nnc(-n3cccc3)s2)CC1 returned GALC G270D act inactive, FH mod -6.3%, GALK inh 1.4%, GPR32 ag 93.8*, TSG101-PTAP inh inactive and B2AR arrestin ag inactive.
`CN(C(=O)Nc1cn(C)c(=O)c2ccccc12)c1ccccc1` gave GALC G270D act inactive, FH mod 35.5µM*[activator], GALK inh -1.9%, GPR32 ag -59.9, TSG101-PTAP inh inactive and B2AR arrestin ag inactive.
Screening C=C1CCC2C(C)(CO[C@@H]3O[C@H](CO)[C@@H](O)[C@H](O)[C@H]3O)C(O)CCC2(C)C1C(=O)CC1=CCOC1=O (some centres undefined) returned FH mod -0.3%[53.3 µM].
COc1cc(OC)cc(C(=O)Nc2ccc(Cl)c(-c3nc4ccc(N(C)C)cc4[nH]3)c2)c1 was read as FH mod -6.9%.
Screening O=C(CCC1N=C2c3ccccc3N=C(SCc3ccc(Cl)cc3)N2C1=O)NCCc1ccccc1 (centres undefined) returned GALC G270D act inactive, FH mod inconclusive, GALK inh -2.5%, GPR32 ag -13.5, TSG101-PTAP inh inactive and B2AR arrestin ag inactive.
For Cc1c(-c2cccc(NC(=O)c3ccc(F)c(F)c3)c2)nc2ncccn12 the results were GALC G270D act inactive, FH mod -6.8%, GALK inh 1.3%, GPR32 ag 64.1*, TSG101-PTAP inh inactive and B2AR arrestin ag inactive.
`COc1cccc(C(=O)NCCc2csc3nc(-c4ccccc4F)nn23)c1OC` gave GALC G270D act inactive, FH mod -7.0%, GALK inh 0.8%, GPR32 ag 68.4*, TSG101-PTAP inh inactive and B2AR arrestin ag inactive.

Source: PubChem (National Center for Advancing Translational Sciences (NCATS))
